# Assay results: PubChem BioAssay AID720697 (Broad Institute, 2013)
# Entries with a potency or affinity are not part of this list. Records with an inconclusive call do not appear. The source made the active and inactive calls.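 How the source made its calls: active means signal loss with fitted half-maximal concentration at or below twice the top valid tested dose in every test run; inconclusive means runs disagree, flat 30 to 70% signal loss, or poor fit; inactive means all runs flat, opposite direction, or potency beyond limit.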
# Assay: HEK293T cytotoxicity, dose response, cytotoxicity control for miR-122 modulator project, cell-based, inhibitor set, cherry-pick, set 2 (AID 720697);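 further: 0% = median of neutral control wells and -100% = MG132 positive control wells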
# Conditions: HEK293T viability, CellTiter-Glo luminescence, 48 h; series mostly up to 26 µM; activity change, negative = cytotoxicity: at the top concentration
row,Structure (SMILES),"activity change, negative = cytotoxicity"
1,CN1C(=O)c2cc(NC(=O)c3ccc4c(c3)OCO4)ccc2OC[C@H]2O[C@@H](CC(=O)O)CC[C@@H]21,128% (inactive)
2,C[C@H]1CN([C@@H](C)CO)S(=O)(=O)c2ccc(C#CC3CCCCC3)cc2O[C@@H]1CN(C)C,20.7% (inactive)
3,CNC(=O)C[C@@H]1CC[C@H]2[C@@H](COc3ccc(NC(=O)c4ccc(C(F)(F)F)cc4)cc3C(=O)N2C)O1,95.8% [at 23.5 µM] (inactive)
4,CNC[C@@H]1Oc2cc(C#CC3CCCCC3)ccc2S(=O)(=O)N([C@@H](C)CO)C[C@@H]1C,-99.5% (inactive)
5,CN1C(=O)c2cc(NC(=O)c3cccc(F)c3)ccc2OC[C@H]2O[C@H](CC(=O)O)CC[C@H]21,112% (inactive)
6,N#Cc1cccc(NC(=O)Nc2cccs2)c1,96.1% (inactive)
7,CC(C)C(=O)Nc1ccc2c(c1)C(=O)N(C)[C@@H]1CC[C@@H](CC(=O)N[C@H](C)c3ccccc3)O[C@@H]1CO2,50.7% [at 23.5 µM] (inactive)
8,COCC(=O)Nc1ccc2c(c1)C(=O)N(C)[C@@H]1CC[C@@H](CC(=O)NC3CCCC3)O[C@H]1CO2,103% [at 23.5 µM] (inactive)
9,CNC(=O)C[C@@H]1CC[C@H]2[C@@H](COc3ccc(NC(=O)C(C)C)cc3C(=O)N2C)O1,52.1% (inactive)
10,COC(=O)c1nn(-c2ccccc2)c(Sc2ccc(Cl)cc2)c1/C=N/O,48.2% (inactive)
11,COCC(=O)NC[C@H]1N[C@H](CO)[C@H]1c1ccc(C2=CCCC2)cc1,55.1% (inactive)
12,COc1ccc(C#Cc2ccc3c(c2)O[C@@H](CN(C)C(=O)CN2CCOCC2)[C@@H](C)CN([C@H](C)CO)S3(=O)=O)cc1,107% (inactive)
13,CCN(C[C@@H]1[C@@H](c2ccccc2)[C@@H](CO)N1S(C)(=O)=O)C(=O)C1CC1,135% (inactive)
14,CCCC(=O)Nc1ccc2c(c1)C(=O)N(C)[C@@H]1CC[C@H](CC(=O)N3CCc4ccccc4C3)O[C@H]1CO2,83.8% (inactive)
15,CN(C[C@@H]1[C@@H](c2ccccc2)[C@H](CO)N1C(=O)C1CCC1)C(=O)c1ccccn1,195% (inactive)
16,CCOC(=O)CSc1nnnn1-c1cccc2ccccc12,20.9% (inactive)
17,C[C@@H]1CN([C@@H](C)CO)C(=O)c2cccc(NC(=O)Nc3ccc4c(c3)OCO4)c2O[C@@H]1CN(C)Cc1ccc(Oc2ccccc2)cc1,8.06% (inactive)
18,CCNC(=O)C[C@@H]1CC[C@H]2[C@@H](COc3ccc(NC(=O)Nc4ccc(F)cc4)cc3C(=O)N2C)O1,45.4% (inactive)

row,Structure (SMILES),"activity change, negative = cytotoxicity"
1,Cc1ccc(-c2noc(CCC(=O)Nc3ccccc3C)n2)cc1,75.7% (inactive)
2,Cc1ccccc1-c1nc(CN2CCCC(C(=O)NCCCN3CCOCC3)C2)c(C)o1 (stereo unspecified),124% (inactive)
3,Cc1c(CC(=O)NCCCC(=O)O)c(=O)oc2cc3occ(-c4ccccc4)c3cc12,75.4% (inactive)
4,O=C(NC[C@@H]1N[C@@H](CO)[C@H]1c1ccccc1)C1CCC1,14.5% (inactive)
5,COc1cccc(-c2nc(NCCN3CCOCC3)c3ccccc3n2)c1O,61.8% (inactive)
6,C[C@@H]1CN([C@H](C)CO)C(=O)c2cc(-c3cccc(C#N)c3)cnc2O[C@H]1CN(C)C(=O)C1CCC1,61.4% (inactive)
7,COc1cccc(S(=O)(=O)N(C)C[C@@H]2Oc3cc(C4=CCCC4)ccc3S(=O)(=O)N([C@H](C)CO)C[C@@H]2C)c1,-8.81% (inactive)
8,N=c1n(CC(=O)c2ccc(Br)s2)c2ccccc2n1Cc1ccccc1,-12.8% (inactive)
9,COc1ccc(S(=O)(=O)N(C)C[C@@H]2Oc3cc(-c4cccc(F)c4)ccc3S(=O)(=O)N([C@H](C)CO)C[C@H]2C)cc1,-5.58% (inactive)
10,CC(=O)N1[C@@H](CO)[C@@H](c2ccccc2)[C@@H]1CNC(=O)CN1CCOCC1,-30.7% (inactive)
11,CCN(C[C@@H]1[C@@H](c2ccccc2)[C@@H](CO)N1C(=O)COC)S(C)(=O)=O,-30.5% [at 23.5 µM] (inactive)
12,O=C(Nc1ccccc1)N1C[C@@H]2[C@H](c3ccccc31)[C@H](CO)N2C(=O)c1ccncc1,88.5% [at 23.5 µM] (inactive)
13,Cc1ccc(C(=O)n2nc(-c3ccccc3)nc2NCc2ccco2)cc1,11.4% (inactive)
14,COCC(=O)Nc1ccc2c(c1)C(=O)N(C)[C@H]1CC[C@@H](CC(=O)NC3CCCC3)O[C@H]1CO2,12.9% (inactive)
15,COCC(=O)N(C)C[C@H]1[C@H](c2ccccc2)[C@@H](CO)N1C(=O)NC(C)C,101% (inactive)
16,CN1C(=O)c2cc(NC(=O)c3ccccc3F)ccc2OC[C@H]2O[C@H](CC(=O)NCc3ccc4c(c3)OCO4)CC[C@@H]21,52.3% (inactive)
17,COc1ccc(S(=O)(=O)Nc2cc(C)cc(C)n2)c2ccccc12,17.9% (inactive)
18,C[C@H]1CN([C@@H](C)CO)S(=O)(=O)c2ccc(C3=CCCC3)cc2O[C@H]1CN(C)Cc1cccnc1,-21.6% (inactive)
